# Values quoted from earlier work in PubChem BioAssay AID977611.
# Out of some 3,900 compounds screened, about 3,900 (100%) were called active. The limit is not given here; nearly all actives have Kd up to about 4200 µM. So high a share suggests a set chosen from earlier hits. The list shows a part of the results. Numbered stars: 1 amine (or outer) side, 2 acyl side, 3 side chain; on linkers, the order of the positions; unused ones are H or OH. Where a SMILES comes first, the peptide text is derived from it. Non-standard residues stand in square brackets, D forms with d. Square brackets hold non-standard residues; d marks the D form. Residues, ends and D or L forms follow the SMILES beside them. Bridges are numbered along the chain shown (N, C = ends). Peptide text beside a SMILES is read from it. [ ]: non-standard residue; d: D form. X1 = O=C([C@H](Cc1ccc(O[P+](O)(O)O)cc1)N[*:1])[*:2]; Orn(CH(NH2)2) = NC(N)NCCC[C@H](N)C(=O)O
# Test: PubChem AID 977611
# Details: PDB protein-ligand complexes, literature Kd
compound,measurement,setting,value
CCOc1cc(C(=O)O)nc2c(NC(=O)c3cc(O)c4cccc(NC(=O)c5cc(O)c6cccc(NC(=O)c7cc(OCC(C)C)c8cccc(NC(=O)NCCCCOc9cccc(CNC(=O)c%10ccc(S(N)(=O)=O)cc%10)c9)c8n7)c6n5)c4n3)cccc12,Kd,"protein: Human Carbonic Anhydrase II, PDB entry 4lp6",0.00536 µM (active)
OS(O)(O)OC1C(OS(O)(O)O)C(OS(O)(O)O)C(OS(O)(O)O)C(OS(O)(O)O)C1OS(O)(O)O (centres undefined),Kd,"protein: HISTIDINE ACID PHOSPHATASE, PDB entry 4aro",0.16 µM (active)
Cc1cc(OCCCS(C)(=O)=O)cc(C)c1-c1cccc(COc2ccc3c(c2)OC[C@H]3CC(=O)O)c1,Kd,"protein: Free fatty acid receptor 1,Lysozyme hGPR40(L42A,F88A,G103A,Y202F mutant), PDB entry 4phu",0.012 µM (active)
CN(C)CCCn1cc(C2C(=O)NC(=O)C2c2c[nH]c3ccccc23)c2ccccc21 (centres undefined),Kd,"protein: human PIM1 kinase domain, PDB entry 1xws",0.01 µM (active)
C[C@H]1O[C@@H](c2cccc(O)c2O)N[C@@H]1C(=O)NCCCN(CCCNC(=O)c1cccc(O)c1O)C(=O)[C@H]1N[C@H](c2cccc(O)c2O)O[C@@H]1C,Kd,"protein: Ferric vibriobactin ABC transporter, periplasmic ferric vibriobactin-binding protein, PDB entry 3r5t",0.00265 µM (active)
CN(C)C1=CCN(Cc2ccc(CCCCc3ccc(Cn4cnc5c(N)ncnc54)cc3)cc2)C=C1,Kd,"protein: CHOLINE KINASE ALPHA, PDB entry 3zm9",0.038 µM (active)
Ac-SISYTDEIEEEDYD-OH,Kd,"protein: Fibronectin, PDB entry 4pz5",0.121 µM (active)
CC[C@H](C)[C@H](NC(=O)[C@@H](NC(=O)[C@H](CC(C)C)NC(=O)[C@@H](N)CO)[C@@H](C)O)C(=O)N[C@@H](Cc1ccc(O[P+](O)(O)O)cc1)C(=O)N[C@@H](C)C(=O)N[C@@H](CCC(N)=O)C(=O)N[C@H](C(=O)N[C@@H](CCC(N)=O)C(=O)N[C@@H](CCCCN)C(=O)O)C(C)C (H-SLTI[X1]AQVQK-OH),Kd,"protein: EWS/FLI1 activated transcript 2(ETA-2), PDB entry 1i3z",0.131 µM (active)
same,Kd,"protein: SAP, PDB entry 1d4w",0.12 µM (active)
CC[C@H](C)[C@H](NC(=O)[C@H](CO)NC(=O)[C@H](CO)NC(=O)[C@H](CCC(N)=O)NC(=O)[C@@H](NC(=O)[C@H](CCC(N)=O)NC(=O)[C@H](CCCNC(N)N)NC(=O)[C@H](Cc1ccccc1)NC(=O)[C@@H](NC(=O)[C@@H](N)CCCNC(N)N)[C@@H](C)O)C(C)C)C(=O)N[C@@H](CO)C(=O)N[C@@H](CC(=O)O)C(=O)N[C@@H](Cc1ccccc1)C(=O)N[C@@H](Cc1ccc(O)cc1)C(=O)N[C@@H](CC(=O)O)C(=O)O (H-[Orn(CH(NH2)2)]TF[Orn(CH(NH2)2)]QVQSSISDFYD-OH),Kd,"protein: Lipoprotein outS, PDB entry 4k0u",0.055 µM (active)
CC[C@H](C)[C@H](NC(=O)[C@H](CC(=O)O)NC(=O)[C@H](CS)NC(=O)[C@H](CCC(N)=O)NC(=O)[C@@H](NC(=O)CNC(=O)[C@@H](NC(=O)[C@@H](NC(=O)[C@H](CO)NC(=O)[C@H](CO)NC(=O)[C@H](C)N)[C@@H](C)O)[C@@H](C)O)[C@@H](C)O)C(N)=O (H-ASSTTGTQCDI-NH2),Kd,"protein: Dynein light chain 1, cytoplasmic LC8, PDB entry 4qh8",12.8 µM (active)
CC[C@H](C)[C@H](NC(=O)[C@H](Cc1ccccc1)NC(=O)[C@@H](NC(=O)[C@H](CO)NC(=O)[C@H](CO)NC(=O)[C@H](C)NC(=O)[C@@H](NC(=O)[C@@H](N)CCCNC(N)N)C(C)C)C(C)C)C(=O)N[C@H](C(=O)O)[C@@H](C)O (H-[Orn(CH(NH2)2)]VASSVFIT-OH),Kd,"protein: Filamin-A, PDB entry 2w0p",0.3 µM (active)
CC(C)C[C@H](NC(=O)[C@H](CC(C)C)NC(=O)[C@H](CC(N)=O)NC(=O)[C@@H](NC(=O)[C@H](C)NC(=O)[C@H](CCCCN)NC(=O)[C@H](CO)NC(=O)[C@H](CCCCN)NC(=O)[C@@H](NC(=O)[C@@H](N)CC(C)C)C(C)C)[C@@H](C)O)C(=O)N[C@H](C=O)Cc1ccc(O)cc1 (H-LVKSKATNLLY-aldehyde),Kd,"protein: ATP-Dependent Clp Protease Adapter Protein ClpS, PDB entry 2w9r",4.8 µM (active)
CC[C@H](C)[C@H](NC(=O)[C@@H](NC(=O)[C@H](CC(C)C)NC(=O)[C@H](CO)NC(=O)[C@@H](N)CCCCN)[C@@H](C)O)C(=O)N[C@@H](Cc1ccc(O)cc1)C(=O)N[C@@H](C)C(=O)N[C@@H](CCC(N)=O)C(=O)N[C@H](C(=O)N[C@@H](CCC(N)=O)C(=O)N[C@@H](CCCCN)C(=O)O)C(C)C (H-KSLTIYAQVQK-OH),Kd,"protein: SAP, PDB entry 1d4t",0.65 µM (active)
H-YAESGIQTDL-OH,Kd,"protein: Dynein light chain 1, cytoplasmic, PDB entry 4ds1",17.9 µM (active)
H-GWNSFQSS-OH,Kd,"protein: GAE domain of ADP-ribosylation factor-binding protein GGA1(GGA1-GAE), PDB entry 2dwx",180 µM (active)
N[C@@H](CC(=O)O)C(=O)N[C@@H](Cc1c[nH]c2ccccc12)C(=O)N[C@@H](CCC(=O)O)C(=O)N[C@@H](Cc1ccccc1)C(=O)O (H-DWEF-OH),Kd,"protein: human protein 25? (MO25?), PDB entry 1upk",0.4 µM (active)
C[C@H](N)C(=O)N[C@@H](Cc1c[nH]c2ccccc12)C(=O)N[C@@H](CC(N)=O)C(=O)N[C@@H](CO)C(=O)O (H-AWNS-OH),Kd,"protein: mRNA-capping enzyme subunit alpha Pce1, PDB entry 4pz8",1.19 µM (active)
CSCC[C@H](NC(=O)[C@H](CCCN=C(N)N)NC(=O)[C@H](CCCN=C(N)N)NC(=O)[C@H](Cc1ccccc1)NC(=O)[C@H](CO[P+](O)(O)O)NC(=O)[C@H](CCC(N)=O)NC(=O)[C@H](CCCN=C(N)N)NC(=O)[C@H](CC(C)C)NC(=O)[C@H](CO)NC(=O)[C@H](CCCCN)NC(=O)[C@@H](N)CCCCN)C(=O)N[C@@H](C)C(=O)O,Kd,"protein: Disks large homolog 4, Dlg GK, PDB entry 3wp1",14.1 µM (active)
CC(C)C[C@H](NC(=O)[C@H](CO)NC(=O)[C@H](CCCCN)NC(=O)[C@H](CCCCN)NC(=O)[C@H](CC(C)C)NC(=O)[C@H](CO[P+](O)(O)O)NC(=O)[C@H](CCCCN)NC(=O)[C@@H](NC(=O)[C@H](CCCN=C(N)N)NC(=O)[C@H](CO)NC(=O)[C@H](C)N)C(C)C)C(=O)N[C@@H](CCCN=C(N)N)C(=O)N[C@@H](CCC(N)=O)C(=O)N[C@@H](CO)C(=O)N[C@@H](Cc1ccccc1)C(=O)O,Kd,"protein: Disks large homolog 4, Dlg GK, PDB entry 3wp0",10.2 µM (active)
H-AIIGLMVGGVV-OH,Kd,"protein: ponezumab Fab, PDB entry 3u0t",0.0003 µM (active)
CC[C@H](C)[C@H](NC(=O)[C@@H](N)CC(=O)O)C(=O)N[C@@H](CC(=O)O)C(=O)N[C@H](C(=O)N[C@@H](CCSC)C(=O)NCC(=O)N[C@@H](CC(C)C)C(=O)O)C(C)C (H-DIDVMGL-OH),Kd,"protein: Rhodopsin, PDB entry 4pxf",800 µM (active)
CC(C)C[C@@H](C=O)NC(=O)[C@H](CC(C)C)NC(=O)[C@@H]1CCCN1C(=O)[C@H](CCCCN)NC(=O)[C@@H]1CCCN1C(=O)[C@H](C)NC(=O)[C@@H](NC(=O)[C@@H]1CCCN1C(=O)[C@H](CCCNC(N)N)NC(=O)[C@@H]1CCCN1C(=O)[C@@H]1CCCN1C(=O)[C@@H]1CCCN1)[C@@H](C)O (H-PPP[Orn(CH(NH2)2)]PTAPKPLL-aldehyde),Kd,"protein: Mona/GadsSH3C, PDB entry 2w10",0.17 µM (active)
CC(C)C[C@H](NC(=O)[C@@H]1CCCN1C(=O)[C@H](CCCNC(N)N)NC(=O)[C@@H]1CCCN1C(=O)[C@@H]1CCCN1)C(=O)N1CCC[C@H]1C(=O)N[C@H](C(=O)N[C@@H](C)C(=O)N1CCC[C@H]1C(=O)NCC(=O)N[C@@H](CO)C(=O)N[C@@H](CO)C(=O)N[C@@H](CCCCN)C(=O)N[C@H](C(=O)O)[C@@H](C)O)C(C)C (H-PP[Orn(CH(NH2)2)]PLPVAPGSSKT-OH),Kd,"protein: Fny(SH3 domain, 82 - 148), PDB entry 1azg",16 µM (active)
H-PPPLPP-OH,Kd,"protein: WW domain of Formin-binding protein 11(FBP11), PDB entry 1ywi",371 µM (active)
CC(C)C[C@H](NC(=O)[C@@H](NC(=O)[C@@H]1CCCN1C(=O)[C@@H]1CCCN1C(=O)[C@@H]1CCCN1)[C@@H](C)O)C(=O)N1CCC[C@H]1C(=O)N[C@@H](CCCCN)C(=O)N1CCC[C@H]1C(=O)N[C@@H](C)C(=O)N[C@@H](C)C(=O)N1CCC[C@H]1C(=O)O (H-PPPTLPKPAAP-OH),Kd,"protein: Nebulette, PDB entry 4f14",12.9 µM (active)
O=C(O)[C@@H]1CCCN1C(=O)[C@@H]1CCCN1C(=O)[C@@H]1CCCN1C(=O)[C@@H]1CCCN1C(=O)[C@@H]1CCCN1C(=O)[C@@H]1CCCN1C(=O)[C@@H]1CCCN1C(=O)[C@@H]1CCCN1C(=O)[C@@H]1CCCN1 (H-PPPPPPPPP-OH),Kd,"protein: PROLYL 4-HYDROXYLASE SUBUNIT ALPHA-1, PDB entry 4btb",9.8 µM (active)
O=C(O)CNC(=O)[C@@H]1CCCN1C(=O)[C@@H]1CCCN1C(=O)CNC(=O)[C@@H]1CCCN1C(=O)[C@@H]1CCCN1C(=O)CNC(=O)[C@@H]1CCCN1C(=O)[C@@H]1CCCN1 (H-PPGPPGPPG-OH),Kd,"protein: PROLYL 4-HYDROXYLASE SUBUNIT ALPHA-1, PDB entry 4bt9",144 µM (active)
COC(=O)c1cccc2[nH]ccc12,Kd,"protein: DNA REPAIR AND RECOMBINATION PROTEIN RADA, PDB entry 4b35",1300 µM (active)
CC1C(=O)OC2=C1C=COC2 (centres undefined),Kd,"protein: Hydrolase, alpha/beta fold family protein, PDB entry 4jym",9.05 µM (active)
C=C(C)/C=C/[C@H]1[C@@H](C)CCCC1(C)C,Kd,"protein: Cellular Retinal Binding Protein, PDB entry 4ciz",0.051 µM (active)
CC(C)C(=O)C[N+]1=C2N=C(N3CCOC[C@H]3C)CC(=O)N2CC[C@H]1C(F)(F)F,Kd,"protein: PHOSPHATIDYLINOSITOL 3-KINASE CATALYTIC SUBUNIT TYPE 3 Vsp34, PDB entry 4uwl",0.0027 µM (active)
Cn1cnc2nc(N)[nH]c(=O)c21,Kd,"protein: rRNA N-glycosidase, PDB entry 4i47",0.12 µM (active)
NCC(=O)NCC(=O)NCC(=O)N[C@@H](CO[P+](O)(O)O)C(=O)NCC(=O)NCC(=O)NCC(=O)O,Kd,"protein: 14-3-3 protein, PDB entry 1a37",0.12 µM (active)
OC[C@H]1O[C@@H](Sc2ccc3ccccc3c2)[C@H](O)[C@@H](O)[C@H]1O,Kd,"protein: PA-I GALACTOPHILIC LECTIN, PDB entry 4a6s",6.3 µM (active)
CC[C@H](C)[C@@H]1NC(=O)[C@H](CCCCN)NC(=O)[C@H](Cc2ccccc2)NC(=O)CNC(=O)[C@H](Cc2ccc(O)cc2)NC(=O)[C@H](CC(C)C)NC(=O)[C@H](CCCNC(N)N)NC(=O)[C@@H](NC(=O)CN)CSSC[C@@H](C(=O)NCC(=O)O)NC(=O)CNC(=O)[C@H](Cc2cnc[nH]2)NC1=O (H-GC[Orn(CH(NH2)2)]LYGFKIHGCG-OH; disulfide 2-12),Kd,"protein: Casein kinase II subunit alpha, PDB entry 4ib5",0.56 µM (active)
CC[C@H](C)[C@@H]1NC(=O)[C@H](Cc2cnc[nH]2)NC(=O)[C@H]([C@@H](C)CC)NC(=O)[C@H](CCCNC(N)N)NC(=O)[C@@H](N)CSSC[C@@H](C(=O)O)NC(=O)[C@H]([C@@H](C)O)NC(=O)[C@H](Cc2ccc(O)cc2)NC(=O)[C@H](Cc2ccccc2)NC(=O)[C@H](C)NC(=O)[C@H](CCCNC(N)N)NC(=O)CNC(=O)[C@@H]2CCCN2C(=O)CNC1=O,Kd,"protein: Fab mAb 447-52D Light Chain, PDB entry 4m1d",0.023 µM (active)
COc1cc2c(Nc3ccc(NC(=O)c4ccccc4)cc3)ncnc2cc1O,Kd,"protein: Bifunctional protein GlmU, PDB entry 4e1k",0.5 µM (active)
NC(N)NC[C@H]1Cc2ccccc2[C@@H]1NC(=O)C(=O)Nc1ccc(Cl)c(F)c1,Kd,"protein: HIV-1 glycoprotein, PDB entry 4i54",0.11 µM (active)
